# pCIP destab: compounds decreasing mouse p/CIP protein stability; Q05BA5; F442A p/CIP-EGFP cells, EGFP fluorescence, 16 h; decrease of EGFP signal, % at 10 µM; 290,000 compounds, 0.01% hits; AID 1984;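 active means EGFP signal decrease of at least 30% at 10 µM or well 3 SD below plate mean, unless failing retest; inactive means the rest, including hits failing retest or dose response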
# MPTP block: inhibitors of mitochondrial permeability transition pore; isolated mouse mitochondria, Ca2+ swelling absorbance, 30 min; inhibition, % at 10 µM; 360,000 compounds, 1.4% hits; AID 602449;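 active means inhibition of 50% or more, scaled per plate between neutral and stimulator controls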;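 further: 0% = DMSO wells given calcium and 100% = 1 mM EGTA wells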
# FAS-TE inh: inhibitors of human fatty acid synthase thioesterase domain; P49327; recombinant FAS-TE, OMFH fluorogenic substrate, fluorescence endpoint; inhibition, % at 15 µM; 360,000 compounds, 0.67% hits;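 active means compounds whose normalised, plate-corrected inhibition of enzyme fluorescence in the single-dose primary screen is 50% or more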;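 further: 0% = DMSO with enzyme and 100% = substrate without enzyme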
# Target sequence (P49327 whole entry, looked up, the tested form may be a part): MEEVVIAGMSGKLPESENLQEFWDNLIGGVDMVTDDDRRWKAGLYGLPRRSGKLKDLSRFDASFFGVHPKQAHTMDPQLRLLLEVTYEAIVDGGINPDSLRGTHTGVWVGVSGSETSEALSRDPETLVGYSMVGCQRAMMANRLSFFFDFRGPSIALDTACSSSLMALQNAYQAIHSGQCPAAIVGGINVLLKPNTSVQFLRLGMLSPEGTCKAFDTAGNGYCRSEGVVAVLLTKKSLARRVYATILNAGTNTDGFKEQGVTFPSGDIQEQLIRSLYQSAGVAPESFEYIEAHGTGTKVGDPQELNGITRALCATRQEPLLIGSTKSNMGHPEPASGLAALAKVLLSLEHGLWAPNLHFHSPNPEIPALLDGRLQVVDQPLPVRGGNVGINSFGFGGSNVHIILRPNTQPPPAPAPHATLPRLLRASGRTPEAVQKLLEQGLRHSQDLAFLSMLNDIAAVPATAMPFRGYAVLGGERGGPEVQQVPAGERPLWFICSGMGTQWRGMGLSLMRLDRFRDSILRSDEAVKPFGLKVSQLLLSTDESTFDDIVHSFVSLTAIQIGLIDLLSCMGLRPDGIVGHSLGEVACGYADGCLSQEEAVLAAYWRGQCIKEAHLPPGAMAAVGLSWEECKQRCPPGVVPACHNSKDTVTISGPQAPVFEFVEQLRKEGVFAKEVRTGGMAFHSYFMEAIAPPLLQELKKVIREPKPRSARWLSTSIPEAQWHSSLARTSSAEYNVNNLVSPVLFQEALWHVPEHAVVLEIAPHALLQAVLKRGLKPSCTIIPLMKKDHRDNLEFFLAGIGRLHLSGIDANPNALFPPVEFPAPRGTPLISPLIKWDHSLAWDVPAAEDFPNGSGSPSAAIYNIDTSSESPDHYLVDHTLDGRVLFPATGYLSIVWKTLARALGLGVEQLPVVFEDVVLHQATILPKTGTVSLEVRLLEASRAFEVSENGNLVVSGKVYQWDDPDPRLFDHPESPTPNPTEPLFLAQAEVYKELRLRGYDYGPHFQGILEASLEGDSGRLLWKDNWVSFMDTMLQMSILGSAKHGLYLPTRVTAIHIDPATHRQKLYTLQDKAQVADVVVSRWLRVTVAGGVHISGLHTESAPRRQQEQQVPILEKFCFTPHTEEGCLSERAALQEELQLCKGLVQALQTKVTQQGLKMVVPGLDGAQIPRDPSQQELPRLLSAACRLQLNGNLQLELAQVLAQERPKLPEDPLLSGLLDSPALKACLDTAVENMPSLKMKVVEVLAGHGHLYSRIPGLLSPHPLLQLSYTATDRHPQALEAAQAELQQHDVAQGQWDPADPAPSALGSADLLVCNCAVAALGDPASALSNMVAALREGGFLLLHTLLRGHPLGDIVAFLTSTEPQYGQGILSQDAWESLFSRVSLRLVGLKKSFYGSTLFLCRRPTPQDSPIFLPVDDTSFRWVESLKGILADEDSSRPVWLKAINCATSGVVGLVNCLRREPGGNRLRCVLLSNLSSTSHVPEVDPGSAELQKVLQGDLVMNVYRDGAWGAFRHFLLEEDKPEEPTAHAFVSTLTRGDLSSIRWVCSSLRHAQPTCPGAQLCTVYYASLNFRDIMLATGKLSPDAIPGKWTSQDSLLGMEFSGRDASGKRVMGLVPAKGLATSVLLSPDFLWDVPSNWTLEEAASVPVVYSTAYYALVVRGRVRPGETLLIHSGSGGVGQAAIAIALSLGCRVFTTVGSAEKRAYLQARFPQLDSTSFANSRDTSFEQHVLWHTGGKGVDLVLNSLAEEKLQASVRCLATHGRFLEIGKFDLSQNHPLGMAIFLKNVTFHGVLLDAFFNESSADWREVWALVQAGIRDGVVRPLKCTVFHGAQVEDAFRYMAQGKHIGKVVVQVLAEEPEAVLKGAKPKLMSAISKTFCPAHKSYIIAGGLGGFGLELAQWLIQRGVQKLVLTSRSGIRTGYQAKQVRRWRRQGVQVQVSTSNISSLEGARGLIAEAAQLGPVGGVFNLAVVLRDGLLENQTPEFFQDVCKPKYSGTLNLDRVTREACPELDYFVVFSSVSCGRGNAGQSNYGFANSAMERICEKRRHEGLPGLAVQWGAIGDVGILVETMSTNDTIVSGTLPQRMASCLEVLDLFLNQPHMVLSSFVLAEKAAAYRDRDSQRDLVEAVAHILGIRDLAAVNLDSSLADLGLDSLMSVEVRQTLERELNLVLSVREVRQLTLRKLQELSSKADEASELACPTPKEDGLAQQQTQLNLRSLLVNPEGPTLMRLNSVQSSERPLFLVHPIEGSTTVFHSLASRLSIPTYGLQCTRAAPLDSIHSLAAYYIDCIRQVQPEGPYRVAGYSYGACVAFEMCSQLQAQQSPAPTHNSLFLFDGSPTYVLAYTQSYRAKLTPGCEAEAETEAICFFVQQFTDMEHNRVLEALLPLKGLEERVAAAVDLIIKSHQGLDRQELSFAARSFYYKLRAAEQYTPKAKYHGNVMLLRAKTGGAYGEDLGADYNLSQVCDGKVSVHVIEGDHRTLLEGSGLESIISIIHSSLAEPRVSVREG
# GRIN3A LBD mod: modulates the human NR3A ligand-binding domain; NR3A LBD differential scanning fluorimetry, Tm shift; 0% = protein alone, 100% = glycine-bound protein; Tm shift relative to glycine control, % at 25 µM; 340,000 compounds, 2.5% hits; AID 1259313;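 active means melting temperature shift of at least 10% of the positive control shift, at one fixed dose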
# beta cell repl: inducers of beta-cell replication in MIN6 cells | 330,000 compounds, 0.29% hits | AID 2380 | proliferation, % at 10 µM | MIN6 cells proliferation, ATPlite luminescence, 48 h; cells starved in 0.2% serum; 100% = growth in 10% serum;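 active means compounds whose signal lies at least 3.5 SD above the mean of all wells on their plate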;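 further: 0% = DMSO-treated cells in low-serum medium and 100% = 10% serum control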
# Rh123 counter: membrane potential counter-screen of mitochondrial pore inhibitors; 5,000 compounds, 78% hits; shares compounds with MPTP block; inhibition, % at 10 µM; AID 624504; isolated mitochondria, Rhodamine 123 fluorescence; in the data active means inhibition above about 22%;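 further: 0% = DMSO vehicle and 100% = positive control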
# MPTP abs DR: dose response confirmation of mitochondrial permeability transition pore inhibitors; shares compounds with MPTP block; isolated mitochondria swelling, absorbance; IC50, µM; 780 compounds, 58% hits; in the data active means IC50 below about 20 µM
# MPTP cs DR: active in counter-screen for permeability transition pore inhibitors; shares compounds with MPTP block; isolated mitochondria counterscreen, fluorescence read-out; IC50, µM; 780 compounds, 49% hits; AID 651564; in the data active means IC50 below about 80 µM
# * hit, by the source's call; . = not tested or not shown. A selection: hits, their analogues and other compounds. The true share with any hit is near 4.1%.
SMILES,pCIP destab,MPTP block,FAS-TE inh,GRIN3A LBD mod,beta cell repl,Rh123 counter,others
CC1CCCN(c2ccc(C(=O)Nc3ccc4c(c3)OCO4)cc2[N+](=O)[O-])C1 (stereo not given),1.7,57.6*,16.5,-1.9,-5.8,42.7*,
FC(F)(F)c1ccccc1NC(=S)Nc1cccc(Cl)c1,-8.5,97.4*,-1.0,13.9*,-2.2,88.6*,
O=C(Nc1cc(C(F)(F)F)cc(C(F)(F)F)c1)Nc1cnn(-c2ccc([N+](=O)[O-])cc2)c1C(F)(F)F,-2.1,88.0*,28.7,-4.4,-1.0,63.2*,
Nc1c(C(=O)Nc2ccc(S(=O)(=O)N3CCCC3)cc2)sc2nc3cc4c(cc3cc12)CCC4,4.6,20.7,-23.6,6.5,.,.,
FC(F)Sc1ccc(NC(=S)NC2CCCC2)cc1,-13.7,95.3*,7.8,0.9,-4.7,94.0*,
OC1(c2cccc(C(F)(F)F)c2)CCN(c2ncnc3c2[nH]c2ccc(F)cc23)CC1,-21.1,50.4*,28.6,9.5,.,87.4*,
Cn1nc(-c2ccc(Cl)cc2)c2cc(C(=O)NCCCN3CCOCC3)sc21,0.7,73.7*,4.5,0.1,-3.8,-11.8,
CC(C)CN1C(=O)c2ccc(C(=O)Nc3ccncc3)cc2C1=O,-12.7,60.0*,-7.6,0.0,0.1,70.3*,
CC(C)NC(=O)C1Cc2c(-c3ccccc3Oc3ccccc3)ccnc2O1 (stereo not given),.,-0.4,0.4,.,.,.,
O=C1N[C@H]2CC=C[C@H]2Nc2ccccc21,.,-2.1,-6.9,-2.0,.,.,
COc1cccc(CNC(=O)[C@@H]2CCCN2C(=O)[C@H]2CCCCN2C(=O)c2c(F)cccc2F)c1,.,0.4,-12.1,.,.,.,
CCn1nc([N+](=O)[O-])c(C(C#N)c2nc3cc(C(F)(F)F)ccc3s2)c(Cl)c1=O (stereo not given),-9.6,113.9*,-33.0,-0.5,-5.7,12.2,
O=c1oc2ccccc2c(NCc2ccc(Cl)cc2)c1[N+](=O)[O-],-0.3,54.5*,28.1,-6.0,-1.9,72.7*,
CCOC(=O)c1ccc(NC(=O)Nc2ccc(F)cc2)cc1,0.1,97.1*,6.3,35.0*,-2.9,84.9*,
CCCOc1ccc(F)cc1-c1cc(C(=O)Nc2ccc(C)c(NS(C)(=O)=O)c2)[nH]n1,.,-0.5,15.3,.,.,.,
Cc1ccc(NC(=O)CC2S/C(=N/N=C/c3ccco3)NC2=O)cc1Cl (stereo not given),-4.7,-1.0,-0.4,4.3,-2.1,.,
C[C@@H]1CN([C@H](C)CO)C(=O)CCCn2nncc2CO[C@H]1CN(C)C(=O)NC1CCCCC1,.,-1.0,-4.7,.,.,.,
CC1(C)Cc2ccccc2-c2nc(NN)[nH]c(=O)c21,-5.9,-1.5,-2.6,0.1,1.7,.,
Cc1ccccc1OCCCSc1nc2ccccc2[nH]1,-9.2,67.8*,14.3,-2.9,0.0,99.1*,
CSc1nsc(/C=C/Nc2ccc(F)cc2)c1C#N,-6.8,59.5*,28.6,5.1,-1.9,31.2*,
COCCOc1ccc(C(F)(F)F)cc1NC(=O)c1ccc(C)cc1,-23.8,58.0*,2.7,5.1,0.0,-6.3,MPTP abs DR=15.3*;MPTP cs DR=>80
Cc1ccsc1C(=O)OCC(=O)N(C)c1c(N)n(Cc2ccccc2)c(=O)[nH]c1=O,.,-1.0,-4.6,-0.6,-4.0,.,
Cc1cccc(C(=O)O/N=C(\N)c2ccc(Br)cc2)c1,-58.5,-3.1,3.0,9.4,-5.6,.,
Cc1cccc(C)c1NC(=O)CN1CCN(CCCC(c2ccc(F)cc2)c2ccc(F)cc2)CC1,.,3.8,19.9,-0.9,-8.2,.,
CCCCCCCCCCn1c2c(c(=N)c3c1CCC3)CCC2,-12.6,84.7*,-6.1,-7.0,-6.1,99.4*,
SMILES,pCIP destab,MPTP block,FAS-TE inh,GRIN3A LBD mod,beta cell repl,Rh123 counter,others
CC1=CC(Cc2ccccc2)N(C)C(C(N)=O)C1 (stereo not given),.,-0.8,-2.3,.,.,.,
CCC(Sc1nc(C)cc(=O)[nH]1)C(=O)Nc1sc2c(c1C#N)CCCC2 (stereo not given),-19.4,58.5*,-6.6,-6.0,-3.7,68.6*,
CC(Sc1nc(N)cc(=O)[nH]1)C(=O)Nc1sc2c(c1C#N)CCCC2 (stereo not given),7.0,75.6*,-0.9,-2.0,-3.2,94.0*,
COc1ccc(Cn2c(C)c(C)c(C#N)c2NC(=O)Nc2ccc(Cl)cc2)cc1,-9.8,93.5*,-6.2,3.4,-1.8,77.5*,
COc1ccc2nc(N3C(=O)/C(=C/c4ccc(Cl)cc4)NC3=S)sc2c1,-2.0,94.6*,14.9,-7.0,.,3.0,
Cc1cc(OCC(=O)Nc2c(C(C)C)cccc2C(C)C)no1,.,0.0,-4.4,.,.,.,
Cc1cccc(NC(=O)c2n[nH]c([N+](=O)[O-])c2Br)c1C,-4.0,87.2*,-2.8,-4.2,-2.0,85.8*,
CCC(C)Nc1nc(OC(C(F)(F)F)C(F)(F)F)nc(OC(C(F)(F)F)C(F)(F)F)n1 (stereo not given),0.1,60.0*,-5.0,0.9,-5.3,59.6*,
CCC(NC(=O)Nc1nccs1)(C(F)(F)F)C(F)(F)F,-7.0,0.9,0.1,0.8,-1.6,.,
O=C1Nc2cc(C(=O)NCC3CCCO3)ccc2S/C1=C/c1ccccc1F (stereo not given),0.7,2.4,-7.8,0.2,-4.5,.,
COc1cc(/C=N/Nc2ccc([N+](=O)[O-])cn2)cc(OC)c1O,-10.1,1.0,3.9,1.2,2.7,.,
Cc1ccc(S(=O)(=O)N(C)C)cc1NC(=S)NC(C)CCC(C)C (stereo not given),-9.1,56.7*,42.5,-24.7,-2.0,73.3*,
COc1cc(C[C@@H]2C(=O)OC[C@H]2Cc2ccc(OC)c(OC)c2)ccc1O,.,92.5*,-6.0,2.6,-6.6,80.4*,
CC(=O)Nc1nc2cc(C(N)=O)ccc2s1,.,0.7,-6.8,-1.3,0.8,.,
COc1ccc(NS(=O)(=O)c2ccc(OC)c(NC(=O)CNC(=O)c3ccc(OC)cc3)c2)cc1,.,1.2,7.5,-7.0,-3.2,.,
Cc1cc(C)c2nc(N(CCCN(C)C)C(=O)C3=COCCO3)sc2c1,.,61.3*,1.9,-0.3,-4.7,-15.7,MPTP abs DR=11.8*;MPTP cs DR=>80
O=C(NC1CCCC1)c1cc(COc2ccc3ncccc3c2)on1,-18.2,94.7*,-1.0,1.7,-6.1,93.6*,
CN(NS(=O)(=O)c1ccc(Br)cc1)c1nc(C(F)(F)F)nc2ccccc12,-7.4,73.2*,4.3,1.9,-6.0,86.4*,
Cc1cc(-n2c(C)cc(C(=O)CSc3[nH]c(=O)cc(C(F)(F)F)c3C#N)c2C)no1,.,56.9*,18.7,4.0,-7.7,72.2*,
O=C(CNc1ccccc1)NN=C1CCCC1,-9.9,0.0,-5.7,-0.8,-0.6,.,
O=C(Cn1c(O)c(/C=C2\C=Nc3ccccc32)sc1=O)N1CCOCC1,-18.6,0.0,-11.4,-1.9,-0.9,.,
O=c1[nH]c(=O)n(Cc2ccco2)c2c1C(C(F)(F)F)(C(F)(F)F)N=C(CCc1ccccc1)N2,-4.6,6.8,7.0,1.9,-5.2,.,

# From PubChem BioAssay
